# According to the supplement of paper PMC8728848:
# This is one part of a sample in which the strongest signals are shown more often than they occur.
# Legend:
# Assay in all cases: glycan array binding signal (z-score within array); higher = stronger binding
# Conditions in all cases: glycan notation: IUPAC condensed, linker removed
# Fuc(a1-2)Gal(b1-3)GalNAc = molecular target: Fuc(a1-2)Gal(b1-3)GalNAc
# Summary of the method: (§1)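 The Consortium for Functional Glycomics database supplied 3228 glycan arrays, of which those lacking an available protein sequence were dropped. The binding signal, a within-array Z-score, was averaged across arrays of the same protein sequence and across linkers. Negative scores can be read as non-binding.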
# [1] = molecular target: Fuc(a1-2)Gal(b1-3)GlcNAc(b1-3)[Fuc(a1-2)Gal(b1-3)GlcNAc(b1-6)]GalNAc
# Summary of the method: as §1
# [2] = molecular target: Fuc(a1-2)Gal(b1-3)[Fuc(a1-4)]GlcNAc(b1-2)Man(a1-3)[Fuc(a1-2)Gal(b1-3)[Fuc(a1-4)]GlcNAc(b1-2)Man(a1-3)]Man(b1-4)GlcNAc(b1-4)GlcNAc
# Summary of the method: as §1
# Fuc(a1-2)Gal(b1-4)Glc = molecular target: Fuc(a1-2)Gal(b1-4)Glc
# Summary of the method: as §1
# [3] = molecular target: Fuc(a1-2)Gal(b1-4)GlcNAc(b1-2)Man(a1-3)[Fuc(a1-2)Gal(b1-4)GlcNAc(b1-2)Man(a1-6)]Man(b1-4)GlcNAc(b1-4)GlcNAc
# Summary of the method: as §1
# [4] = molecular target: Fuc(a1-2)Gal(b1-4)GlcNAc(b1-2)[Fuc(a1-2)Gal(b1-4)GlcNAc(b1-4)]Man(a1-3)[Fuc(a1-2)Gal(b1-4)GlcNAc(b1-2)Man(a1-6)]Man(b1-4)GlcNAc(b1-4)GlcNAc
# Summary of the method: as §1
# [5] = molecular target: Fuc(a1-2)Gal(b1-4)GlcNAc(b1-3)[Fuc(a1-3)[Gal(b1-4)]GlcNAc(b1-6)]Gal(b1-4)Glc
# Summary of the method: as §1
# [6] = molecular target: Fuc(a1-2)Gal(b1-4)[Fuc(a1-3)]GlcNAc(b1-2)[Fuc(a1-2)Gal(b1-4)[Fuc(a1-3)]GlcNAc(b1-4)]Man(a1-3)[Fuc(a1-2)Gal(b1-4)[Fuc(a1-3)]GlcNAc(b1-2)Man(a1-6)]Man(b1-4)GlcNAc(b1-4)GlcNAc
# Summary of the method: as §1
# Fuc(a1-2)Gal6S(b1-4)Glc = molecular target: Fuc(a1-2)Gal6S(b1-4)Glc
# Summary of the method: as §1
# [7] = molecular target: Fuc(a1-2)[Gal(a1-3)]Gal(b1-3)GlcNAc(b1-2)Man(a1-3)[Fuc(a1-2)[Gal(a1-3)]Gal(b1-3)GlcNAc(b1-2)Man(a1-6)]Man(b1-4)GlcNAc(b1-4)GlcNAc
# Summary of the method: as §1
# [8] = molecular target: Gal(a1-3)[Gal(a1-4)]Gal(b1-4)GlcNAc
# Summary of the method: as §1
# [9] = molecular target: Gal(a1-4)Gal(b1-4)GlcNAc(b1-3)Gal(b1-4)Glc
# Summary of the method: as §1
# [10] = molecular target: Gal(b1-3)GlcNAc(b1-2)Man(a1-3)[Gal(b1-3)GlcNAc(b1-2)Man(a1-6)]Man(b1-4)GlcNAc(b1-4)GlcNAc
# Summary of the method: as §1
# [11] = molecular target: Gal(b1-3)GlcNAc(b1-2)Man(a1-3)[Gal(b1-3)GlcNAc(b1-2)Man(a1-6)]Man(b1-4)GlcNAc(b1-4)[Fuc(a1-6)]GlcNAc
# Summary of the method: as §1
# [12] = molecular target: Gal(b1-3)GlcNAc(b1-2)[Gal(b1-3)GlcNAc(b1-6)]Man(a1-6)[Gal(b1-3)GlcNAc(b1-2)Man(a1-3)]Man(b1-4)GlcNAc(b1-4)GlcNAc
# Summary of the method: as §1
# [13] = molecular target: Gal(b1-3)GlcNAc(b1-3)Gal(b1-4)[Fuc(a1-3)]GlcNAc
# Summary of the method: as §1
# [14] = molecular target: Gal(b1-4)GlcNAc(b1-2)Man(a1-3)[GlcNAc(b1-4)][Gal(b1-4)GlcNAc(b1-2)Man(a1-6)]Man(b1-4)GlcNAc(b1-4)GlcNAc
# Summary of the method: as §1
# [15] = molecular target: Gal(b1-4)GlcNAc(b1-2)Man(a1-6)Man(b1-4)GlcNAc(b1-4)GlcNAc
# Summary of the method: as §1
# [16] = molecular target: Gal(b1-4)GlcNAc(b1-3)Gal(b1-4)GlcNAc(b1-3)Gal(b1-4)GlcNAc(b1-3)Gal(b1-4)GlcNAc(b1-2)Man(a1-3)[Gal(b1-4)GlcNAc(b1-3)Gal(b1-4)GlcNAc(b1-3)Gal(b1-4)GlcNAc(b1-3)Gal(b1-4)GlcNAc(b1-2)Man(a1-6)]Man(b1-4)GlcNAc(b1-4)[Fuc(a1-6)]GlcNAc
# Summary of the method: as §1
# [17] = molecular target: Gal(b1-4)GlcNAc(b1-3)Gal(b1-4)GlcNAc(b1-6)[Gal(b1-3)]GalNAc
# Summary of the method: as §1
# Gal(b1-6)Gal = molecular target: Gal(b1-6)Gal
# Summary of the method: as §1
# Gal3S6S(b1-4)GlcNAc = molecular target: Gal3S6S(b1-4)GlcNAc
# Summary of the method: as §1
# Gal3S6S(b1-4)GlcNAc6S = molecular target: Gal3S6S(b1-4)GlcNAc6S
# Summary of the method: as §1
# Gal6S(b1-3)GlcNAc = molecular target: Gal6S(b1-3)GlcNAc
# Summary of the method: as §1
# Gal6S(b1-3)GlcNAc6S = molecular target: Gal6S(b1-3)GlcNAc6S
# Summary of the method: as §1
# Gal6S(b1-4)Glc = molecular target: Gal6S(b1-4)Glc
# Summary of the method: as §1
# Gal6S(b1-4)Glc6S = molecular target: Gal6S(b1-4)Glc6S
# Summary of the method: as §1
# Gal6S(b1-4)GlcNAc = molecular target: Gal6S(b1-4)GlcNAc
# Summary of the method: as §1
# Gal6S(b1-4)GlcNAc6S = molecular target: Gal6S(b1-4)GlcNAc6S
# Summary of the method: as §1
# [18] = molecular target: GalNAc(a1-3)GalNAc(b1-3)Gal(a1-4)Gal(b1-4)GlcNAc
# Summary of the method: as §1
# GalNAc(b1-4)Gal(b1-4)Glc = molecular target: GalNAc(b1-4)Gal(b1-4)Glc
# Summary of the method: as §1
# GalNAc6S(b1-4)GlcNAc = molecular target: GalNAc6S(b1-4)GlcNAc
# Summary of the method: as §1
# Glc(b1-4)Glc = molecular target: Glc(b1-4)Glc
# Summary of the method: as §1
# [19] = molecular target: GlcA3S(b1-3)Gal(b1-4)GlcNAc(b1-2)Man
# Summary of the method: as §1
# [20] = molecular target: GlcA3S(b1-3)Gal(b1-4)GlcNAc(b1-3)Gal(b1-4)Glc
# Summary of the method: as §1
# [21] = molecular target: GlcNAc(a1-3)Gal(b1-4)GlcNAc
# Summary of the method: as §1
# [22] = molecular target: GlcNAc(a1-6)Gal(b1-4)GlcNAc
# Summary of the method: as §1
# [23] = molecular target: GlcNAc(b1-3)Gal(b1-4)GlcNAc(b1-3)Gal(b1-4)GlcNAc(b1-2)Man(a1-3)[GlcNAc(b1-3)Gal(b1-4)GlcNAc(b1-3)Gal(b1-4)GlcNAc(b1-2)Man(a1-6)]Man(b1-4)GlcNAc(b1-4)[Fuc(a1-6)]GlcNAc
# Summary of the method: as §1
# [24] = molecular target: GlcNAc(b1-4)Gal(b1-4)GlcNAc
# Summary of the method: as §1
# [25] = molecular target: Neu5Ac(a2-3)Gal(b1-4)GlcNAc(b1-2)Man(a1-3)[Neu5Ac(a2-3)Gal(b1-4)GlcNAc(b1-2)Man(a1-6)]Man(b1-4)GlcNAc(b1-4)[Fuc(a1-6)]GlcNAc
# Summary of the method: as §1
# [26] = molecular target: Neu5Ac(a2-3)Gal(b1-4)GlcNAc(b1-3)Gal(b1-4)GlcNAc(b1-3)Gal(b1-4)GlcNAc
# Summary of the method: as §1
# [27] = molecular target: Neu5Ac(a2-3)Gal(b1-4)GlcNAc(b1-3)Gal(b1-4)GlcNAc(b1-3)Gal(b1-4)GlcNAc(b1-2)Man(a1-3)[Neu5Ac(a2-3)Gal(b1-4)GlcNAc(b1-3)Gal(b1-4)GlcNAc(b1-3)Gal(b1-4)GlcNAc(b1-2)Man(a1-6)]GalNAc
# Summary of the method: as §1
# [28] = molecular target: Neu5Ac(a2-3)Gal(b1-4)GlcNAc(b1-3)Gal(b1-4)GlcNAc(b1-3)[Neu5Ac(a2-3)Gal(b1-4)GlcNAc(b1-3)Gal(b1-4)GlcNAc(b1-6)]GalNAc
# Summary of the method: as §1
# [29] = molecular target: Neu5Ac(a2-3)Gal(b1-4)[Fuc(a1-3)]GlcNAc(b1-3)Gal(b1-4)GlcNAc
# Summary of the method: as §1
# [30] = molecular target: Neu5Ac(a2-3)Gal6S(b1-4)GlcNAc
# Summary of the method: as §1
# [31] = molecular target: Neu5Ac(a2-6)Gal(b1-4)GlcNAc(b1-2)Man(a1-3)Man(b1-4)GlcNAc(b1-4)GlcNAc
# Summary of the method: as §1
# [32] = molecular target: Neu5Ac(a2-6)Gal(b1-4)GlcNAc(b1-2)Man(a1-6)[Gal(b1-4)GlcNAc(b1-2)Man(a1-3)]Man(b1-4)GlcNAc(b1-4)GlcNAc
# Summary of the method: as §1
# [33] = molecular target: Neu5Ac(a2-6)Gal(b1-4)GlcNAc(b1-6)[Gal(b1-3)]GalNAc
# Summary of the method: as §1
# [34] = molecular target: Neu5Ac(a2-6)GlcNAc(b1-4)GlcNAc
# Summary of the method: as §1
# [35] = molecular target: Neu5Gc(a2-8)Neu5Gc(a2-6)Gal(b1-4)GlcNAc
# Summary of the method: as §1
binder,measurement,setting,value
GS13846A-bth-444-19-444 (Bacteroides thetaiotaomicron) (protein) SCENEFDVSDKADSLISVTVNTLNNQAAYNVGETAQAELWIQRGGLKDASGKVQFVVDPLLLDSLNQEDKTNYELLPENCYEMTNTEFTVDKNELCGYITYHPEKILALSAYNETKYVLPLRLISNDLAINPARNTSFLAFTILEPIVHISNAGVYNINPDLTSTMDIQIGVPFTNKWDILCNLTEDLSLIDEYNQINKVNFTLLPENAYTAPESVTLQEGVSQITASYQLKNNLVPGNYILPIKIGSITASQGGVPNNSLVIDEESNVLFCIVKEGNKINKSGWEVIECSSEHAGNEATYMIDDNESTYWHCKFKNEAGSSVPPFHFIIDMKKEITIAQIDLLNRGDGAANNIKWVEFYASNNNSEWDKIGAGDFNDEGTRATFRYYVKSTKARYLKLIIPEGYGNNCPPAAIRELTVYGLEGNN,glycan array binding signal (z-score),Fuc(a1-2)Gal(b1-3)GalNAc,-0.247
same,glycan array binding signal (z-score),[1],-0.101
same,glycan array binding signal (z-score),[2],-0.423
same,glycan array binding signal (z-score),Fuc(a1-2)Gal(b1-4)Glc,-0.176
same,glycan array binding signal (z-score),[3],0.384
same,glycan array binding signal (z-score),[4],-0.079
same,glycan array binding signal (z-score),[5],0.069
same,glycan array binding signal (z-score),[6],-0.407
same,glycan array binding signal (z-score),Fuc(a1-2)Gal6S(b1-4)Glc,-0.234
same,glycan array binding signal (z-score),[7],-0.305
same,glycan array binding signal (z-score),[8],2.7
same,glycan array binding signal (z-score),[9],-0.018
same,glycan array binding signal (z-score),[10],0.242
same,glycan array binding signal (z-score),[11],3.4
same,glycan array binding signal (z-score),[12],-0.163
same,glycan array binding signal (z-score),[13],0.028
same,glycan array binding signal (z-score),[14],-0.238
same,glycan array binding signal (z-score),[15],-0.133
same,glycan array binding signal (z-score),[16],0.486
same,glycan array binding signal (z-score),[17],-0.308
same,glycan array binding signal (z-score),Gal(b1-6)Gal,-0.188
same,glycan array binding signal (z-score),Gal3S6S(b1-4)GlcNAc,6.47
same,glycan array binding signal (z-score),Gal3S6S(b1-4)GlcNAc6S,6.71
same,glycan array binding signal (z-score),Gal6S(b1-3)GlcNAc,7.3
same,glycan array binding signal (z-score),Gal6S(b1-3)GlcNAc6S,6.28
same,glycan array binding signal (z-score),Gal6S(b1-4)Glc,3.68
same,glycan array binding signal (z-score),Gal6S(b1-4)Glc6S,12.7
same,glycan array binding signal (z-score),Gal6S(b1-4)GlcNAc,4.8
same,glycan array binding signal (z-score),Gal6S(b1-4)GlcNAc6S,8.87
same,glycan array binding signal (z-score),[18],-0.175
same,glycan array binding signal (z-score),GalNAc(b1-4)Gal(b1-4)Glc,0
same,glycan array binding signal (z-score),GalNAc6S(b1-4)GlcNAc,5.49
same,glycan array binding signal (z-score),Glc(b1-4)Glc,-0.32
same,glycan array binding signal (z-score),[19],-0.266
same,glycan array binding signal (z-score),[20],-0.082
same,glycan array binding signal (z-score),[21],-0.214
same,glycan array binding signal (z-score),[22],-0.052
same,glycan array binding signal (z-score),[23],0.103
same,glycan array binding signal (z-score),[24],-0.193
same,glycan array binding signal (z-score),[25],-0.407
same,glycan array binding signal (z-score),[26],0.067
same,glycan array binding signal (z-score),[27],-0.089
same,glycan array binding signal (z-score),[28],-0.336
same,glycan array binding signal (z-score),[29],-0.205
same,glycan array binding signal (z-score),[30],-0.129
same,glycan array binding signal (z-score),[31],-0.287
same,glycan array binding signal (z-score),[32],-0.298
same,glycan array binding signal (z-score),[33],1.86
same,glycan array binding signal (z-score),[34],0.027
same,glycan array binding signal (z-score),[35],-0.262
